Counter-ions that a name gives are not always drawn. ± gives the standard deviation or the standard deviation of the averaged measurements.
Tests used:
Conditions in all cases: 25 µM; exposure: 24-48 hpf
[1] = system: Danio rerio Tg(wt1b:EGFP) embryo, pronephros; experiment: glomerular separation, fold change vs DMSO control; higher = glomeruli further apart (abnormal)
How it was run: (§1)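 In HEPES-buffered E3 with 0.003% PTU and 0.5% DMSO, dechorionated Tg(wt1b:EGFP) zebrafish embryos were exposed to 25 μM compound from 24 to 48 hpf at 28.5°C. Pronephroi were then imaged dorsally at 470 nm in 10 z-slices, in 96-well plates filled with agarose. On maximum projections, a Fiji macro turned 16 manually placed reference points into distances and angles, and values more than 2 SD from the feature mean were excluded. Features are fold changes relative to the mean of DMSO-treated embryos from the same day.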

[2] = system: Danio rerio Tg(wt1b:EGFP) embryo, pronephros; experiment: glomerular width (mean of left and right), fold change vs DMSO control; higher = wider glomerulus
How it was run: as §1

[3] = system: Danio rerio Tg(wt1b:EGFP) embryo, pronephros; experiment: fraction of imaged embryos annotated as normal kidney; higher = less nephrotoxic; extreme values may be limits of the assay
How it was run: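 Tricaine-anaesthetised Tg(wt1b:EGFP) zebrafish larvae were oriented dorsally in agarose-filled 96-well plates, and their pronephroi were recorded by widefield fluorescence at 470 nm in 10 z-slices. Before this, the dechorionated embryos had been exposed in 12-well plates to 25 μM compound in 0.5% DMSO and 5 mM HEPES-buffered E3 with 0.003% PTU, from 24 to 48 hpf at 28.5°C. Maximum projections were annotated manually for each embryo, and the read-out is the fraction per treatment classed as normal kidney.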

[4] = system: Danio rerio Tg(wt1b:EGFP) embryo, pronephros; experiment: pronephric angle neck segment to proximal convoluted tubule (mean of left and right), fold change vs DMSO control; higher = larger pronephric angle
How it was run: as §1

Compound	glomerular separation [1]	glomerular width [2]	fraction of imaged embryos annotated as normal kidney [3]	pronephric angle neck segment [4]
C[N+]1(C)CCC(=C(c2ccccc2)c2ccccc2)CC1 [Diphemanil methylsulfate]	1.35 ± 0.53	0.992 ± 0.041	0.75	1.02 ± 0.033
CO[C@H]1C[C@H](O[C@H]2[C@H](C)[C@@H](O[C@@H]3O[C@H](C)C[C@H](N(C)C)[C@H]3OC(C)=O)[C@@H](C)C[C@@]3(CO3)C(=O)[C@H](C)[C@@H](OC(C)=O)[C@@H](C)[C@@H](C)OC(=O)[C@@H]2C)O[C@@H](C)[C@@H]1OC(C)=O [Troleandomycin]	1.39 ± 0.74	1.12 ± 0.066	0.917	0.969 ± 0.019
CC1(C)S[C@@H]2[C@H](NC(=O)[C@H](C(=O)O)c3ccsc3)C(=O)N2[C@H]1C(=O)O [Ticarcillin sodium]	0.953 ± 0.36	1.01 ± 0.048	0.8	1.006 ± 0.0094
CC[C@@]1(O)C(=O)OCc2c1cc1n(c2=O)Cc2cc3c(CN(C)C)c(O)ccc3nc2-1 [Topotecan]	1.74 ± 0.72	0.793 ± 0.022	0.727	1.27 ± 0.062
CCCCC(C)(O)C/C=C/[C@H]1[C@H](O)CC(=O)[C@@H]1CCCCCCC(=O)OC (mixture of isomers) [Misoprostol]	0.763 ± 0.35	0.959 ± 0.024	1	0.985 ± 0.04
CC(C)OC(=O)C(C)(C)Oc1ccc(C(=O)c2ccc(Cl)cc2)cc1 [Fenofibrate]	6.84 ± 3.3	0.648 ± 0.076	0	1.801 ± 0.0082
Nc1ccn([C@@H]2O[C@H](CO)[C@@H](O)[C@@H]2O)c(=O)n1 [Cytarabine]	0.773 ± 0.16	1.06 ± 0.016	0.917	0.998 ± 0.015
N#Cc1cc(NC(=O)C(=O)O)c(Cl)c(NC(=O)C(=O)O)c1 [Lodoxamide]	1.24 ± 0.55	0.9808 ± 0.0037	0.917	1.05 ± 0.059
O=C(C1CCCCC1)N1CC(=O)N2CCc3ccccc3C2C1 (stereo not given) [Praziquantel]	1.18 ± 0.28	1 ± 0.052	0.545	1.02 ± 0.057
C[C@@H](O)[C@H]1C(=O)N2C(C(=O)O)=C(SCCNC=N)C[C@H]12 [Imipenem]	0.805 ± 0.16	1.091 ± 0.01	1	0.951 ± 0.015
C[C@H]1[C@H](NC(=O)/C(=N\OC(C)(C)C(=O)O)c2csc(N)n2)C(=O)N1S(=O)(=O)O [Aztreonam]	0.857 ± 0.2	1.143 ± 0.0015	0.917	0.9634 ± 0.0095
CN(C)CCOC(=O)COc1ccc(Cl)cc1 [Meclofenoxate hydrochloride]	1.19 ± 0.36	1.02 ± 0.049	0.667	1.05 ± 0.057
CC1(C)S[C@@H]2[C@H](NC(=O)Cc3ccccc3)C(=O)N2[C@H]1C(=O)O [Benzathine benzylpenicillin]	0.907 ± 0.35	1.06 ± 0.074	1	0.951 ± 0.019
Nc1cc(-c2ccncc2)c[nH]c1=O [Amrinone]	0.609 ± 0.23	1.01 ± 0.036	0.917	0.969 ± 0.014
Fc1ccc([C@@H]2CCNC[C@H]2COc2ccc3c(c2)OCO3)cc1 [Paroxetine Hydrochloride]	0.594 ± 0.17	1.03 ± 0.042	1	0.9885 ± 0.0011
CC(Oc1ccccc1)C(=O)N[C@@H]1C(=O)N2[C@@H]1SC(C)(C)[C@@H]2C(=O)O (stereo not given in full) [Phenethicillin potassium salt]	0.88 ± 0.24	0.963 ± 0.057	0.667	0.989 ± 0.028
c1ccc([C@H]2CN3CCSC3=N2)cc1 [Levamisole hydrochloride]	0.699 ± 0.16	1.08 ± 0.018	0.917	0.979 ± 0.016
CC(C)C[C@H](NC(=O)[C@@H](O)[C@H](N)Cc1ccccc1)C(=O)O [Ubenimex]	1.12 ± 0.52	1.01 ± 0.048	0.833	1.01 ± 0.028
CC[N+](CC)(CC(=O)Nc1c(C)cccc1C)Cc1ccccc1 [Denatonium benzoate]	0.973 ± 0.36	0.844 ± 0.018	0.917	0.99113 ± 0.00026
CCC1(C)CC(=O)NC1=O (stereo not given) [Ethosuximide]	0.979 ± 0.37	1.07 ± 0.029	0.833	0.972 ± 0.013
C[C@](N)(Cc1ccc(O)c(O)c1)C(=O)O [Methyldopa (L,-)]	1.03 ± 0.18	1.02 ± 0.081	0.909	1.001 ± 0.0027
CN1CCC(OC(c2ccccc2)c2ccccc2)CC1 [Diphenylpyraline hydrochloride]	1.02 ± 0.24	1.07 ± 0.053	1	0.963 ± 0.035
CC(C)(C)NCC(O)c1ccc(O)c(CO)c1 (stereo not given) [Salbutamol]	1.15 ± 0.52	1.05 ± 0.013	0.833	1.04 ± 0.041
CC(=O)OCC(=O)[C@@]1(O)CC[C@H]2[C@@H]3CCC4=CC(=O)CC[C@]4(C)[C@H]3[C@@H](O)C[C@@]21C [Cortisol acetate]	1.43 ± 0.59	1.29 ± 0.049	0.25	1.01 ± 0.031
CCOc1ccc(NC(C)=O)cc1 [Phenacetin]	1.14 ± 0.31	1.0834 ± 0.00038	0.667	0.946 ± 0.022
CN1CCC(=C2c3ccccc3CC(=O)c3sccc32)CC1 [Ketotifen fumarate]	0.991 ± 0.29	1.06 ± 0.027	0.833	0.948 ± 0.013
CCCC(=O)Nc1ncnc2c1ncn2[C@@H]1O[C@@H]2COP(=O)(O)O[C@H]2[C@H]1OC(=O)CCC [Bucladesine sodium salt]	0.912 ± 0.4	0.933 ± 0.04	0.917	0.9351 ± 0.0021
CN(C)C(=O)C(CCN1CCC(O)(c2ccc(Cl)cc2)CC1)(c1ccccc1)c1ccccc1 [Loperamide hydrochloride]	1.07 ± 0.32	1.04 ± 0.12	0.667	1.03 ± 0.065

Compound	glomerular separation [1]	glomerular width [2]	fraction of imaged embryos annotated as normal kidney [3]	pronephric angle neck segment [4]
Cn1cnc([N+](=O)[O-])c1Sc1ncnc2[nH]cnc12 [Azathioprine]	1.2 ± 0.26	1.02 ± 0.042	0.833	0.994 ± 0.015
CCCCCCCN(CC)CCCC(O)c1ccc(NS(C)(=O)=O)cc1 (stereo not given) [Ibutilide fumarate]	0.897 ± 0.24	1.0672 ± 0.00094	1	0.961 ± 0.086
C[N+]1(CCCCC[N+]2(C)CCCC2)CCCC1 [Pentolinium bitartrate]	1.28 ± 0.5	1.0393 ± 0.0007	0.75	1.05 ± 0.052
CC(C)NCC(O)c1ccc(O)c(O)c1 (single isomer, unassigned; (+)) [(+)-Isoproterenol (+)-bitartrate salt]	1.57 ± 0.7	1.03 ± 0.023	0.833	1 ± 0.015
CN1CCC(=C2c3ccccc3CCc3sccc32)CC1 [Pizotifen malate]	1.26 ± 0.48	0.84842 ± 0.00054	1	1.06 ± 0.0029
O=C(O)COC(=O)Cc1ccccc1Nc1c(Cl)cccc1Cl [Aceclofenac]	3.56 ± 1.8	1 ± 0.16	0.25	1.24 ± 0.15
C[C@]12CC[C@@H]3c4ccc(O)cc4CC[C@H]3[C@@H]1C[C@@H](O)[C@@H]2O [Estriol]	0.626 ± 0.2	1.03 ± 0.042	0.917	1.026 ± 0.0015
CCN(CC)CCNC(=O)c1cc(Br)c(N)cc1OC [Bromopride]	0.903 ± 0.35	1.04 ± 0.015	1	1.02 ± 0.036
CC(=O)O[C@H]1C[C@@]2(C)[C@@H](C[C@@H](O)[C@H]3[C@@]4(C)CC[C@@H](O)[C@@H](C)[C@@H]4CC[C@@]32C)/C1=C(\CCC=C(C)C)C(=O)O [Fusidic acid sodium salt]	0.853 ± 0.16	1.06 ± 0.025	1	1.02 ± 0.014
CC(C)CC(=O)N[C@H](C(=O)N[C@H](C(=O)N[C@@H](CC(C)C)[C@@H](O)CC(=O)N[C@@H](C)C(=O)N[C@@H](CC(C)C)[C@@H](O)CC(=O)O)C(C)C)C(C)C [Pepstatin A]	0.947 ± 0.11	1.03 ± 0.012	0.818	1.01 ± 0.041
CC1=C(/C=C/C(C)=C/C=C/C(C)=C/C(=O)O)C(C)(C)CCC1 [Retinoic acid]	3.15 ± 1.8	0.639 ± 0.044	0	1.67 ± 0.033
COc1ccc([C@@H]2Sc3ccccc3N(CCN(C)C)C(=O)[C@@H]2OC(C)=O)cc1 [Diltiazem hydrochloride]	0.914 ± 0.32	1.24 ± 0.11	0.667	1.211 ± 0.0023
CCOC(=O)[C@H](CCc1ccccc1)N[C@@H](C)C(=O)N1Cc2ccccc2C[C@H]1C(=O)O [Quinapril hydrochloride]	0.927 ± 0.39	0.987 ± 0.012	1	0.99 ± 0.015
CCCNCC(O)COc1ccccc1C(=O)CCc1ccccc1 (stereo not given) [Propafenone hydrochloride]	1.06 ± 0.39	1.05 ± 0.0038	0.818	1.13 ± 0.035
Cc1cnc(C(=O)NCCc2ccc(S(=O)(=O)NC(=O)NC3CCCCC3)cc2)cn1 [Glipizide]	0.984 ± 0.34	1.056 ± 0.0043	0.833	0.944 ± 0.021
C1N2CN3CN1CN(C2)C3 [Methenamine]	0.642 ± 0.2	0.975 ± 0.051	0.917	0.994 ± 0.029
CCN(CC)CCNC(=O)COc1ccc(OC)cc1 [Mefexamide hydrochloride]	1.52 ± 0.84	0.916 ± 0.021	0.833	1.07 ± 0.086
O=C(Nc1ccc([N+](=O)[O-])cc1Cl)c1cc(Cl)ccc1O [Niclosamide]	1.53 ± 0.67	0.907 ± 0.04	0.455	1.26 ± 0.093
Nc1nnc(-c2cccc(Cl)c2Cl)c(N)n1 [Lamotrigine]	0.99 ± 0.4	0.999 ± 0.016	0.9	0.998 ± 0.039
COc1ccc(C(=O)NCc2cccnc2)cc1C(=O)NCc1cccnc1 [Picotamide monohydrate]	0.955 ± 0.31	1.028 ± 0.0052	0.75	0.991 ± 0.0099
CN(CCOc1ccc(NS(C)(=O)=O)cc1)CCc1ccc(NS(C)(=O)=O)cc1 [Dofetilide]	1.35 ± 0.35	0.982 ± 0.025	0.583	1.01 ± 0.07
COc1ccccc1OCC(O)COC(N)=O (stereo not given) [Methocarbamol]	1.02 ± 0.45	1.05 ± 0.03	0.833	1 ± 0.013
CN(N=O)C(=O)N[C@@H](C=O)[C@@H](O)[C@H](O)[C@H](O)CO [Streptozotocin]	0.671 ± 0.14	1.06 ± 0.047	1	1.01 ± 0.025
CCCN[C@H]1CCc2nc(N)sc2C1 [Pramipexole dihydrochloride]	0.857 ± 0.44	1.03 ± 0.049	0.833	1.01 ± 0.046
CNC(=C[N+](=O)[O-])NCCSCc1ccc(CN(C)C)o1 [Ranitidine hydrochloride]	0.923 ± 0.34	0.941 ± 0.074	0.667	1.1 ± 0.051
CC(NCCC(c1ccccc1)c1ccccc1)c1ccccc1 (stereo not given) [Fendiline hydrochloride]	1.17 ± 0.28	0.995 ± 0.018	0.727	1 ± 0.036
COc1ccccc1N1CCN(CCCNc2cc(=O)n(C)c(=O)n2C)CC1 [Urapidil hydrochloride]	1.09 ± 0.36	0.969 ± 0.025	0.917	1.02 ± 0.025
